Screening results (PubChem)
NIH3T3 tox = Cytotoxic Profiling in NIH 3T3 Cell Line of Diverse Libraries Using Quantitative High-Throughput Screening; 4.3% of 94,000 active; Potency, µM (series often up to 96.7 µM), without a hit: at the highest dose activity change, negative = cytotoxicity, hits mostly inhibitors; AID 1345082, 2018; NIH 3T3 viability, CellTiter-Glo ATP luminescence, 48-72 h; also: % is scaled to controls: 0 for no effect and ±100 for the full control effect; nearly all actives have a fitted effect of over 55% in size
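Cytotoxicity is measured as loss of cellular ATP: NIH 3T3 cells (400/well) are exposed to compound for 48 or 72 hr at 37 °C, then CellTiter-Glo luminescence is imaged after 10 min at room temperature.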
NPR1 antag = Natriuretic polypeptide receptor (hNpr1) antagonism - Primary qHTS. HEK293 hNpr1 GloSensor cGMP, ANP-stimulated luminescence. 1.6% of 76,000 active. Potency, µM (titrated, usually from 46.3 µM), without a hit: top-dose activity change, negative = inhibition, hits mostly inhibitors; calls by dose curve; also: % is scaled to controls: 0 for no effect and ±100 for the full control effect; nearly all actives have a fitted effect of over 60% in size
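HEK293 cells stably expressing human Npr1 and cGMP GloSensor pGS-40F, loaded 2 h with 2% GloSensor reagent, given compound 30 min at room temperature. Luminescence read before and 20 min after 0.1 nM hNppA.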
HEK293 tox = Cytotoxic Profiling in HEK 293 Cell Line of Diverse Libraries Using Quantitative High-Throughput Screening; Potency, µM (top dose mostly 115 µM), inactives show at the top dose activity change, negative = cytotoxicity, hits mostly inhibitors; HEK 293 viability, ATP luminescence (CellTiter-Glo), 48-72 h; 6.6% of 94,000 active; also: % is scaled to controls: 0 for no effect and ±100 for the full control effect; nearly all actives have a fitted effect of over 60% in size
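Pintool-delivered compounds were incubated with HEK 293 cells (250 cells/well) at 37 degree Celsius for 48 or 72 hr. ATP-dependent luminescence (CellTiter-Glo) then reported remaining viable cells.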
GPT2 inhibitor = Primary qHTS assay for inhibitors of Glutamate pyruvate transaminase 2 (GPT2); Recombinant GPT2, coupled pyruvate oxidase/HRP Amplex Red fluorescence; 0.25% of 100,000 active; Potency, µM (series often up to 57.7 µM), for the others: at the top dose activity change, negative = inhibition, actives largely listed as inhibitors; AID 1671188, 2021; also: % is scaled to controls: 0 for no effect and ±100 for the full control effect; nearly all actives have a fitted effect of over 60% in size
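Inhibition is scored from Amplex Red fluorescence generated when pyruvate oxidase and HRP act on pyruvate released by GPT2. Reactions contain 10ng/uL enzyme, 250uM a-KG and 2mM L-alanine and run 30 min at room temperature.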
Luciferase inh = Firefly luciferase inhibition profiling of diverse chemical library using quantitative high-throughput screening; Luciferin 4-monooxygenase (Photinus pyralis), P08659; purified P. pyralis luciferase, luminescence, biochemical; Potency, µM (highest dose often 115 µM), hits mostly inhibitors; 2.5% of 76,000 active; AID 1347043, 2019; also: % is scaled to controls: 0 for no effect and ±100 for the full control effect; nearly all actives have a fitted effect of over 65% in size
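Purified 10nM P. pyralis luciferase with 10uM D-luciferin and 10uM ATP in 50mM Tris acetate pH 7.5, 10mM Mg acetate, 0.01% Tween-20, 0.05% BSA. qHTS titration; luminescence read by CCD imager.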
NPR1 antag cnf = Natriuretic polypeptide receptor (hNpr1) antagonism - Confirmation | Potency, µM (series often up to 57.6 µM), for inactives: top-dose activity change, negative = inhibition, usual class: inhibitors | shares compounds with NPR1 antag | HEK293 hNpr1 cGMP GloSensor luminescence, ANP-stimulated | 76% of 1,400 active; calls by dose curve; also: nearly all actives have a fitted effect of over 70% in size
NPR2 antag = Natriuretic polypeptide receptor (hNpr2) antagonism - Subtype selectivity assay; shares compounds with NPR1 antag; HEK293 hNpr2 GloSensor cGMP luminescence, CNP-stimulated; Potency, µM (titrated, usually from 57.6 µM), for inactives: at the top dose activity change, negative = inhibition, most hits filed as inhibitors; 67% of 1,400 active; AID 1347046, 2019; calls by dose curve; also: nearly all actives have a fitted effect of over 70% in size
Target sequence (P20594 whole entry, looked up): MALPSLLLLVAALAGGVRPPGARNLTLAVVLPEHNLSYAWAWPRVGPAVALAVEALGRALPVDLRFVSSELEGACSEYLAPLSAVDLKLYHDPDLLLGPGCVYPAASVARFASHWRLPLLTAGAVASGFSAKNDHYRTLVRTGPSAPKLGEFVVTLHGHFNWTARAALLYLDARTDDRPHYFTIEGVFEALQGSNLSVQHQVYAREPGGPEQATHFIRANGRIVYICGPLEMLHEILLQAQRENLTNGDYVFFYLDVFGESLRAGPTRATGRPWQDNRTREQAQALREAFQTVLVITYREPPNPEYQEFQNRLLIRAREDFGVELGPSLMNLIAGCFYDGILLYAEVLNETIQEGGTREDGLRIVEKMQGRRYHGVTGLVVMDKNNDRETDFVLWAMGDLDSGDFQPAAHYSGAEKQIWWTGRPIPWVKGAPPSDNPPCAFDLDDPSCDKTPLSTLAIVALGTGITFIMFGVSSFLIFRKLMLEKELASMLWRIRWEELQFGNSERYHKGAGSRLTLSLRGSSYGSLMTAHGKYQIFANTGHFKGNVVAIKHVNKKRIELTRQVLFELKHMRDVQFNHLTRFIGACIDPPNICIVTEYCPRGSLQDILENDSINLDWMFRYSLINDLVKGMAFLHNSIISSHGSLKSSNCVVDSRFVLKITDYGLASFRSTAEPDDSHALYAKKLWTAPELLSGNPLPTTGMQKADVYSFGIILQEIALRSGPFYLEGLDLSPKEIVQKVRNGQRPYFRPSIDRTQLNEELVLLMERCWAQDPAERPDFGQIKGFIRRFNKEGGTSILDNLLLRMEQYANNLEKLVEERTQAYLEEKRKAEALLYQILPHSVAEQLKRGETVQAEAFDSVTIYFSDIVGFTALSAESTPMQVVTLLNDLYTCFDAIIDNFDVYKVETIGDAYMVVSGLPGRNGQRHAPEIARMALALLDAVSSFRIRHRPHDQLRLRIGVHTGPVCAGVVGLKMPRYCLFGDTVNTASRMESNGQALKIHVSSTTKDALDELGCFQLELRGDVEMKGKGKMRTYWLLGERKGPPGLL
FLuc counter = Natriuretic polypeptide receptor (hNpr1) antagonism - Confirmation firefly luciferase (FLuc) inhibition counterscreen. Potency, µM (top dose mostly 57.6 µM), inactives show top-dose activity change, negative = inhibition, hits mostly inhibitors. 0.7% of 1,400 active. shares compounds with NPR1 antag. purified FLuc enzyme, luminescence, Km substrate; also: 0% is about no effect
GloSensor cGMP = Natriuretic polypeptide receptor (hNpr1) antagonism - Counterscreen GloSensor control cell line; 69% of 1,400 active; Potency, µM (series often up to 57.6 µM), for inactives: at the highest dose activity change, negative = inhibition, actives largely listed as inhibitors; AID 1347051, 2019; HEK293 GloSensor cGMP, SNP-stimulated, luminescence; shares compounds with NPR1 antag; calls by dose curve; also: % is scaled to controls: 0 for no effect and ±100 for the full control effect; nearly all actives have a fitted effect of over 70% in size
* marks the source's active call; other numbers are inactive results; i = inactive; ? = inconclusive; . = no result shown; ! = a repeat was not active; [ ] = dose if it differs, or a comment. Rows were chosen to be rich in hits. Some 10% of all compounds tested hit in one or more screens of this group. Unless noted, calls follow the shape of the dose curve; as a rule, active = well fitted curve in the direction sought with a large enough effect; inconclusive = small, poorly fitted or top-dose-only effect, or another doubt; inactive = no such curve, though single readings can be large; an effect the other way counts as inactive or inconclusive. Potency is read from the fitted curve at half-maximal effect.

SMILES | NIH3T3 tox | NPR1 antag | HEK293 tox | GPT2 inhibitor | Luciferase inh | NPR1 antag cnf | NPR2 antag | FLuc counter | GloSensor cGMP
O=C(Nc1nccs1)[C@@H]1C[C@@H](c2ccc(F)cc2)N(CCOc2ccccc2)C1 | ? | ? | ? | ? | i | 35µM* | ? | 4%[86.2 µM] | ?
COCC1CN(C(=O)NCc2ccc(F)cc2)CC12CCNCC2 (centres undefined) | -25% | 1% | i | -5% | i | . | . | . | .
O=C(NCc1cc(-c2ccccc2Cl)no1)C1CC2(CCNCC2)CN1 (centres undefined) | i | -2% | i | 0% | i | . | . | . | .
Cc1cc(C)n(CC(=O)N[C@@H]2CN(Cc3ccccc3)C[C@H]2CN(C)C)c(=O)n1 | i | 11µM* | 3% | i | i | -16% | -12% | 0% | 14%
COc1ccc(OC)c(CN2CCCn3nc(C)c(-c4ccccc4OCc4ccccc4)c32)c1 | 8.9µM* | 7.1µM* | 11µM* | i | i | 14µM* | 19µM* | -1% | 12µM*
COCCn1ncc(N2CCCC(CC(=O)NCc3cccc(Cl)c3)C2)cc1=O (centres undefined) | -17% | 0% | 0% | i | i | . | . | . | .
C[C@@]1(O)CCN(C(=O)CCc2ccc(-c3cccs3)o2)C[C@@H]1O | -23% | 0% | -22% | -13% | i | . | . | . | .
CC(C)c1noc(-c2cn(C3CCCN(C(=O)c4cccc5[nH]ccc45)C3)nn2)n1 (centres undefined) | ? | 13µM* | ? | i | i | 27µM* | ? | -18% | 22µM*
O=C(NC1CCOCC1)c1ccc2c(c1)OCCN(c1cccc(OC(F)(F)F)c1)C2 | ? | ? | 32µM* | -11%[88.5 µM] | i | 40µM* | ? | 4%[86.2 µM] | 44µM*
COc1ccc(NC(=O)Cc2c[nH]c3ncc(-c4ccccc4)cc23)cn1 | -27%[138 µM] | ? | ? | -8%[88.5 µM] | i | ? | ? | -1%[86.2 µM] | -20%[86.2 µM]
CN(C)c1cccc(NC(=O)c2ccnc(-c3nnc4ccc(N5CCOCC5)nn34)c2)c1 | ? | 5% | -28% | i | i | . | . | . | .
O=C(NC1CCCCC1)c1ccc2nnc(Cc3ccc(Cl)cc3)n2c1 | ? | . | -29% | i | . | . | . | . | .
COCCn1c2c(c(=O)n1-c1ccccc1)CCN(C(=O)COc1ccccc1)C2 | ? | -4%[70.6 µM] | -17%[172 µM] | i | i | . | . | . | .
CC(=O)Oc1ccccc1C(=O)Nc1ccc2c(c1)CN(CCc1ccc(F)cc1)C(=O)C(C)O2 (centres undefined) | 25µM* | 16µM* | ? | i | i | 24µM* | 24µM* | -7% | 24µM*
CC(C)CCN1CCCC2(C1)C(=NC1CCCCC1)NC(=O)N2c1cccnc1 (centres undefined) | ? | . | ? | i | . | . | . | . | .
COc1ccc(-c2noc([C@@H]3C[C@H](NS(=O)(=O)c4cccs4)CN3C)n2)cc1 | ? | ? | ? | 4%[88.5 µM] | ? | . | . | . | .
Cc1cc(C)c(C#N)c(-c2ccc(C(C)N3CCOCC3)cc2)n1 (centres undefined) | ? | ? | ? | 2% | i | . | . | . | .
O=C(c1cc(F)cc(F)c1)N1CCC(Cc2nc(-c3ccccc3)no2)CC1 | ? | 7.1µM* | ? | i | i | 6.1µM* | 6.1µM* | -2% | 5.4µM*
Cc1ccc(C(=O)N2CCN(C(=O)c3nnn4c3COC(c3ccc(Cl)cc3)C4)CC2)c(C)c1 (centres undefined) | ? | ? | ? | 1% | i | 22µM* | 24µM* | 2% | 22µM*
O=C(Nc1ccc(Cl)cc1)c1cc2n(n1)CC(c1ccc(Cl)cc1)OC2 (centres undefined) | ? | 11µM* | ? | 1% | i | 24µM* | ? | -2% | 27µM*
CC(C)CCN1CCc2nc(C3CC3)nc(-c3ccc(O)cc3)c2C1 | -11% | . | ? | -19% | . | . | . | . | .
Cn1cnc2cc(-c3ccccc3)cc(C(=O)NCc3cccnc3)c21 | ? | -5%[70.6 µM] | -24%[172 µM] | ? | i | . | . | . | .
CCOc1ccc(CC(=O)N2CCC[C@H]2c2nc(-c3ccc(OC)c(OC)c3)no2)cc1 | -17% | 1% | ? | -13% | i | . | . | . | .
CCC(O)c1cc2n(n1)CCN(C(=O)c1ccc(-c3ccccc3)n1C)C2 (centres undefined) | ? | 16µM* | 32µM* | -17% | i | 24µM* | 24µM* | -2% | 24µM*
COc1ccc(C(=O)N2CC(c3nc(CCOc4cccc(C)c4)no3)C2)cc1F | ? | 0% | ? | 2% | i | . | . | . | .
Cc1c(CC(=O)NCC(F)(F)F)c2c(n1Cc1ccccc1F)CCCC2=O | -23% | 0% | -25% | -3% | i | . | . | . | .
Cc1nc(-c2ccc(Cl)cc2)n(Cc2cccc(C(F)(F)F)c2)c(=O)c1CCO | ? | -7% | ? | ? | i | . | . | . | .
CCC(O)c1cc2n(n1)CCN(C(=O)c1cn(-c3ccccc3)nn1)C2 (centres undefined) | -25% | 5% | -6% | -4% | i | . | . | . | .
COc1ccc(CC(=O)NC2CCN(c3cc(-c4ccc(Cl)cc4)[nH]n3)C2)cc1OC (centres undefined) | ? | 10µM* | ? | ? | i | 19µM* | 22µM* | -2% | 11µM*
